According to article PMC7862700, “An all-to-all approach to the identification of sequence-specific readers for epigenetic DNA modifications on cytosine”:

Assays:
Assay in all cases: DAPPL (digital affinity profiling via proximity ligation, sequencing); 10 mM Tris-HCl pH 7.5, 50 mM NaCl, 1 mM DTT, 4% glycerol, room temperature, 30 min; GST-TFs on glutathione beads, 16-mer random dsDNA library, 0.1% formaldehyde crosslink after washing; high values mean tight binding
[1] = target: T1, FLI1 (Homo sapiens, UniProt Q01543 1-452); details: protein: recombinant; tags: N-terminal GST; dsDNA, one strand shown
T1 sequence: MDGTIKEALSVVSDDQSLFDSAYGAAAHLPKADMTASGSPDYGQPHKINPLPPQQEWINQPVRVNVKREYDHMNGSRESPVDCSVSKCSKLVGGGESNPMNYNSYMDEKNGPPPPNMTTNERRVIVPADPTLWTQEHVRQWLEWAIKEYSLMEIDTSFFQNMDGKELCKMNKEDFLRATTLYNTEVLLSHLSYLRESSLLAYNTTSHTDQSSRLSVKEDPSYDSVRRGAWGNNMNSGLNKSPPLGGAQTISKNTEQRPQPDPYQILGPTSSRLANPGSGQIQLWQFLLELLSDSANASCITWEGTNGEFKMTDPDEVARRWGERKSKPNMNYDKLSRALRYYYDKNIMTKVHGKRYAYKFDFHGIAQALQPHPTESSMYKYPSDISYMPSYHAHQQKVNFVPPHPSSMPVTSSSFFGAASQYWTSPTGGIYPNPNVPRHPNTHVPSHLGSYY
Summary of the method: (§1)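 A tag-only sample was pooled with DNA-barcoded human transcription factors that had been expressed in yeast as GST fusions and captured on glutathione beads. The pools were incubated for 30 min at room temperature with 200 nmole of a random double-stranded 16-mer DNA library in Tris/NaCl/DTT/glycerol buffer, then washed, crosslinked with 0.1% formaldehyde, proximity-ligated (BsaI/T4 ligase, 1 h, 37 °C), PCR-amplified and sequenced on an Illumina NextSeq500. Binding signal is each hexamer's read frequency for a factor divided by its frequency for the tag-only sample.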

[2] = target: T2, ELK1 (Homo sapiens, UniProt P19419 1-428); details: protein: recombinant; tags: N-terminal GST; dsDNA, one strand shown
T2 sequence: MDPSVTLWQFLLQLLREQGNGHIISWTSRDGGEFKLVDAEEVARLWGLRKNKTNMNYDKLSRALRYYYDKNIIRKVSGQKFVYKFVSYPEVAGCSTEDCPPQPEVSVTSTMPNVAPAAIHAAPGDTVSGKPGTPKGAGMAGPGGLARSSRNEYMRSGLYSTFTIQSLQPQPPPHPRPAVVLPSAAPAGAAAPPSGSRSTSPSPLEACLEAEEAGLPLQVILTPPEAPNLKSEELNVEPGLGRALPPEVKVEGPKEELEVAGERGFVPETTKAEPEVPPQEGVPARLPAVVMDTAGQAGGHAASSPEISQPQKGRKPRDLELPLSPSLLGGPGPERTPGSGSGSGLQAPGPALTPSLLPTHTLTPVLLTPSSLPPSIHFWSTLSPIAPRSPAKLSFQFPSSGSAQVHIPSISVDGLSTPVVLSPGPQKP
Summary of the method: as §1

[3] = target: T3, GABPA (Homo sapiens, UniProt Q06546 1-454); details: protein: recombinant; tags: N-terminal GST; dsDNA, one strand shown
T3 sequence: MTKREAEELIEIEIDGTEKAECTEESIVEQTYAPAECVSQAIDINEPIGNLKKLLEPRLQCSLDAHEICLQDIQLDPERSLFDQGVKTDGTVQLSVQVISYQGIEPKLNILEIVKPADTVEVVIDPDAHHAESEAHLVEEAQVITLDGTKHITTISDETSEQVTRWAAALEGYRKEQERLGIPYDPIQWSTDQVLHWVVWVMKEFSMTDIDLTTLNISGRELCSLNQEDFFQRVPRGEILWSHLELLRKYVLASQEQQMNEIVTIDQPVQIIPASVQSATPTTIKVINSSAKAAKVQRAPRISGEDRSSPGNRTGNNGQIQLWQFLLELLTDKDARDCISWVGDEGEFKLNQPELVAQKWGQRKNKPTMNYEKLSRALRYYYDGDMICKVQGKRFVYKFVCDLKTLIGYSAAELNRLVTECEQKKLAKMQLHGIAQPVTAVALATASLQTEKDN
Summary of the method: as §1

[4] = target: T4, ERG (Homo sapiens, UniProt P11308 1-479); details: protein: recombinant; tags: N-terminal GST; dsDNA, one strand shown
T4 sequence: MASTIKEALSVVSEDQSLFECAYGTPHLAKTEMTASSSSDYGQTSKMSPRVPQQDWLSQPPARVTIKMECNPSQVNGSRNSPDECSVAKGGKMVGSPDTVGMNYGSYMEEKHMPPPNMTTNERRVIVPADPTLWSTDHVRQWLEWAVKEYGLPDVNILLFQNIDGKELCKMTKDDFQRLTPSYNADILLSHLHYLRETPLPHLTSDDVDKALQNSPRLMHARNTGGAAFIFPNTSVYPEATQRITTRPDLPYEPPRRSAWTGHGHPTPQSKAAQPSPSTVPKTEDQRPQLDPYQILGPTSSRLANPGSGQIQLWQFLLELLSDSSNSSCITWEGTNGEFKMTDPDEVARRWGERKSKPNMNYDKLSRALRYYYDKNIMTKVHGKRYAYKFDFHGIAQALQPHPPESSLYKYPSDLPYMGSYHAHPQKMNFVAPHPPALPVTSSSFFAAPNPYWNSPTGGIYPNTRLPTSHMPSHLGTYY
Summary of the method: as §1

[5] = target: ELF1 (Homo sapiens, UniProt P32519 1-619); details: protein: recombinant; tags: N-terminal GST; dsDNA, one strand shown
Summary of the method: as §1

[6] = target: T5, EHF (Homo sapiens, UniProt Q9NZC4 1-300); details: protein: recombinant; tags: N-terminal GST; dsDNA, one strand shown
T5 sequence: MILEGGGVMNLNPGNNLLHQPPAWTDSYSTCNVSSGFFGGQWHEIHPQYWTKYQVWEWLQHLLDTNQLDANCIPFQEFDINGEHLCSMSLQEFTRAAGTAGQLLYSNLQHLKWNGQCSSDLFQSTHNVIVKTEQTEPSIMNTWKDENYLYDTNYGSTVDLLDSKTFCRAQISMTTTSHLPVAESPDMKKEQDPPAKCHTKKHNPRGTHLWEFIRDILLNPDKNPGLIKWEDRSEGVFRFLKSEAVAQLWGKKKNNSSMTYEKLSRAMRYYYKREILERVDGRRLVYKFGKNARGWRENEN
Summary of the method: as §1

[7] = target: SPI1 (Homo sapiens, UniProt P17947 1-270); details: protein: recombinant; tags: N-terminal GST; dsDNA, one strand shown
Summary of the method: as §1

[8] = target: SPIB (Homo sapiens, UniProt Q01892 1-262); details: protein: recombinant; tags: N-terminal GST; dsDNA, one strand shown
Summary of the method: as §1

[9] = target: T6, FEV (Homo sapiens, UniProt Q99581 1-238); details: protein: recombinant; tags: N-terminal GST; dsDNA, one strand shown
T6 sequence: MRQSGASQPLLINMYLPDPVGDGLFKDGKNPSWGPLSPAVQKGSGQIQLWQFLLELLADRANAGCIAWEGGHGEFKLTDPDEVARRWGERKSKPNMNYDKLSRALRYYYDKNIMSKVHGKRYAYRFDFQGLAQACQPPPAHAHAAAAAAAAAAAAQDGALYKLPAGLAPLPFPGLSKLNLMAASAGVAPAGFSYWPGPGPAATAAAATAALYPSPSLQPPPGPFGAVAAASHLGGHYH
Summary of the method: as §1

[10] = target: ETV5 (Homo sapiens, UniProt P41161 1-510); details: protein: recombinant; tags: N-terminal GST; dsDNA, one strand shown
Summary of the method: as §1

[11] = target: HSF1 (Homo sapiens, UniProt Q00613 1-529); details: protein: recombinant; tags: N-terminal GST; chain copies: 3; dsDNA, one strand shown
Summary of the method: as §1

[12] = target: T7, SPIC (Homo sapiens, UniProt Q8N5J4 1-248); details: protein: recombinant; tags: N-terminal GST; dsDNA, one strand shown
T7 sequence: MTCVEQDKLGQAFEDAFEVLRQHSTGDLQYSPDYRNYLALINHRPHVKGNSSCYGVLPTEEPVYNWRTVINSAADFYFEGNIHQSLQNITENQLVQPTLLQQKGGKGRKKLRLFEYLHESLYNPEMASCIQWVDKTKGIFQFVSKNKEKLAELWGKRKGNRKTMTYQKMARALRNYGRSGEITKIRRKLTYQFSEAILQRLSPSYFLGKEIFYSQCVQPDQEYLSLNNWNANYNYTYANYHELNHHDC
Summary of the method: as §1

[13] = target: ELF4 (Homo sapiens, UniProt Q99607 1-663); details: protein: recombinant; tags: N-terminal GST; dsDNA, one strand shown
Summary of the method: as §1

[14] = target: T8, ELK4 (Homo sapiens, UniProt P28324-2 1-405); details: protein: recombinant; tags: N-terminal GST; dsDNA, one strand shown
T8 sequence: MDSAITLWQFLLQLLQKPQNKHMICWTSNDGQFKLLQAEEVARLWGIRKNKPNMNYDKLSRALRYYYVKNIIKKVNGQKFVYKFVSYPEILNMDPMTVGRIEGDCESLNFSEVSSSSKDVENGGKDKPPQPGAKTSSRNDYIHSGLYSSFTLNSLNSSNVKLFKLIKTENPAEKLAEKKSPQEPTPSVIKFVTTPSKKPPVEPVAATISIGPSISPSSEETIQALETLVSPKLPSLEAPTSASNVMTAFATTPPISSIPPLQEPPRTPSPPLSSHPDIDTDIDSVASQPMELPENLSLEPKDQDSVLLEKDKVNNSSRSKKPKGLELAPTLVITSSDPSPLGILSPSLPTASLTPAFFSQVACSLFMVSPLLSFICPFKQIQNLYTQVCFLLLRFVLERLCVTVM
Summary of the method: as §1

[15] = target: T9, ETV2 (Homo sapiens, UniProt O00321 1-342); details: protein: recombinant; tags: N-terminal GST; dsDNA, one strand shown
T9 sequence: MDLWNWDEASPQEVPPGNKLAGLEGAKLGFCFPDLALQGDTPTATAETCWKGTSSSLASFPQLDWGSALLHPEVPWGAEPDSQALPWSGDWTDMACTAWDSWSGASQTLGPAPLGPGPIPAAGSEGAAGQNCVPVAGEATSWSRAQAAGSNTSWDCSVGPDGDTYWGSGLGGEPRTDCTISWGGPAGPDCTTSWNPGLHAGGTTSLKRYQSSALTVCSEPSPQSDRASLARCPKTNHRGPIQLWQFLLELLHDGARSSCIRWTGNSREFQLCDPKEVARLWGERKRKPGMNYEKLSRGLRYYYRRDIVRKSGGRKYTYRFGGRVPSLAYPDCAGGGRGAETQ
Summary of the method: as §1

[16] = target: T10, ELF3 (Homo sapiens, UniProt P78545 1-371); details: protein: recombinant; tags: N-terminal GST; dsDNA, one strand shown
T10 sequence: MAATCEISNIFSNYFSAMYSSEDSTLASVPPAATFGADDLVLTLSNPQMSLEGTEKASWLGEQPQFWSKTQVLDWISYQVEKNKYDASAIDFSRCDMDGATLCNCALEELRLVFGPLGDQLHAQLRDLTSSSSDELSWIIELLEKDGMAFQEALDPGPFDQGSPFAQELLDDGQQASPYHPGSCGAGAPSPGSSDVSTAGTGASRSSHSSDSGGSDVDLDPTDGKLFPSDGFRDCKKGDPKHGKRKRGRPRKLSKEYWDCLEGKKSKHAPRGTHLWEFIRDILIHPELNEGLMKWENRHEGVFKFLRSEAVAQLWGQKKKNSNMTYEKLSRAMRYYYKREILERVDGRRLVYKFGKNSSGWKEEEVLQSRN
Summary of the method: as §1

[17] = target: CRX (Homo sapiens, UniProt O43186 1-299); details: protein: recombinant; tags: N-terminal GST; dsDNA, one strand shown
Summary of the method: as §1

[18] = target: ETV1 (Homo sapiens, UniProt P50549 1-477); details: protein: recombinant; tags: N-terminal GST; dsDNA, one strand shown
Summary of the method: as §1

Chain of ELF4 (Q99607 whole entry): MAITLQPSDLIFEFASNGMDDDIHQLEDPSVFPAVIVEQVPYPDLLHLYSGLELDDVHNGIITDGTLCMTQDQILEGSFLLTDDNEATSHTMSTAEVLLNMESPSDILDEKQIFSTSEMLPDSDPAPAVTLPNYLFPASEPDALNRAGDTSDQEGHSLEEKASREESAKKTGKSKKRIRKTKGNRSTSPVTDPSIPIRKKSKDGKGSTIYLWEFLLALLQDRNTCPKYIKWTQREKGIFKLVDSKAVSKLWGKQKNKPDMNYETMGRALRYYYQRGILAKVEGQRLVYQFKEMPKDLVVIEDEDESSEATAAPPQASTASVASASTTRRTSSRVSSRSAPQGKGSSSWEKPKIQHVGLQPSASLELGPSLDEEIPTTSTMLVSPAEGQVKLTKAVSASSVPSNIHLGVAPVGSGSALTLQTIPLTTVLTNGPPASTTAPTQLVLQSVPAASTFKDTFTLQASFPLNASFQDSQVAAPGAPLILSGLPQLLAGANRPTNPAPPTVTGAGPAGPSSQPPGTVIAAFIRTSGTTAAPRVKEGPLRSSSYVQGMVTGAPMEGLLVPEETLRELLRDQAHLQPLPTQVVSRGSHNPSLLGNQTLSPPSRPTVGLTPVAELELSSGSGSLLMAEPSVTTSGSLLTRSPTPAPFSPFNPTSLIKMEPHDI
Chain of CRX (O43186 whole entry): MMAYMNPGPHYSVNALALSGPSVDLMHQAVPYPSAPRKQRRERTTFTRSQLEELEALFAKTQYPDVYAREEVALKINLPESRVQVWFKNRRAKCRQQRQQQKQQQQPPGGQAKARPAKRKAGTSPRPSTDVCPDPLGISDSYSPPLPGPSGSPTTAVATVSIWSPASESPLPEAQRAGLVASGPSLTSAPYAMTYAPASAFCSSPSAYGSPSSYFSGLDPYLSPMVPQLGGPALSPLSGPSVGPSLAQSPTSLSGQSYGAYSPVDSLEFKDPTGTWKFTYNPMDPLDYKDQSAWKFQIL
Chain of ETV5 (P41161 whole entry): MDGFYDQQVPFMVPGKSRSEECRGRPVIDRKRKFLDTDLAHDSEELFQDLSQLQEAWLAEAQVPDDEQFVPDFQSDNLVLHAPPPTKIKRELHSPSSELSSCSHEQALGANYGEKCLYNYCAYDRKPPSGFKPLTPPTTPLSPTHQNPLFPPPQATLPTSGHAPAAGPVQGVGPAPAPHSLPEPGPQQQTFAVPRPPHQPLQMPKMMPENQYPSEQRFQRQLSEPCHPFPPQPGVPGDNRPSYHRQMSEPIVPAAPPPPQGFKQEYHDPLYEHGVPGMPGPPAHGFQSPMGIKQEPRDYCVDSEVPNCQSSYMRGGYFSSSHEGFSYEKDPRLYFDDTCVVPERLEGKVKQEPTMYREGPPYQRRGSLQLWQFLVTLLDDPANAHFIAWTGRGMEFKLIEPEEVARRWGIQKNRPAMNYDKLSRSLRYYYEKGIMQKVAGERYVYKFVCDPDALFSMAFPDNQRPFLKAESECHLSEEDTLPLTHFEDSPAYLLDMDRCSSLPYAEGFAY
Chain of ELF1 (P32519 whole entry): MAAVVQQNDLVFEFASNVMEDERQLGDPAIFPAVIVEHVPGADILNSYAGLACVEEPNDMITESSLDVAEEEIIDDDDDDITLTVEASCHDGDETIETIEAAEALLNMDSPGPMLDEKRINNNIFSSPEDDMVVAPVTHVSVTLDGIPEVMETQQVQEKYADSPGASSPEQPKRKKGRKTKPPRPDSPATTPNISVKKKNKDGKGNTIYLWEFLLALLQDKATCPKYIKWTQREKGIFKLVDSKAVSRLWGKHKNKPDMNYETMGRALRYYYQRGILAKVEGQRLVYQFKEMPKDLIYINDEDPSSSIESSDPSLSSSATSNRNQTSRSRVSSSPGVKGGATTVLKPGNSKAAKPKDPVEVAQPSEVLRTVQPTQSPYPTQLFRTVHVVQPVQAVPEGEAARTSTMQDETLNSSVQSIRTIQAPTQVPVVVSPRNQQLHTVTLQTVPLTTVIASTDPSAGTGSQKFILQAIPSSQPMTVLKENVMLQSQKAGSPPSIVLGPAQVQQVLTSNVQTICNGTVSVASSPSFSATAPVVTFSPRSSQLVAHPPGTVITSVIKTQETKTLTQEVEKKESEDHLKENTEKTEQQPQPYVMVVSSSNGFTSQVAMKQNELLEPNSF
Chain of HSF1 (Q00613 whole entry): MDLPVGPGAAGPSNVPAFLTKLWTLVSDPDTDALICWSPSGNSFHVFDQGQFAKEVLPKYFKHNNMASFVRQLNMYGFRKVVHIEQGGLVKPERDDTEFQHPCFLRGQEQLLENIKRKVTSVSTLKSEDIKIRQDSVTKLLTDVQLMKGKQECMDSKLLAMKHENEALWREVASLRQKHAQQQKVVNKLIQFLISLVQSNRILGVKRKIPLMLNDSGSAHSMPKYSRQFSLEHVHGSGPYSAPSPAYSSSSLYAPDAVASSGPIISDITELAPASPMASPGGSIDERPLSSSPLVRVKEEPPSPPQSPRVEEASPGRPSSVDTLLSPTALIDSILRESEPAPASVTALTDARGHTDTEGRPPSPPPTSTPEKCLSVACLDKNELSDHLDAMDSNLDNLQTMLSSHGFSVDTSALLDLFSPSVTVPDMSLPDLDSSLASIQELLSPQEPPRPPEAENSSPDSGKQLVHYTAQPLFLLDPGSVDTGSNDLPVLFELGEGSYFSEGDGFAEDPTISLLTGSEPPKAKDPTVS
Chain of ETV1 (P50549 whole entry): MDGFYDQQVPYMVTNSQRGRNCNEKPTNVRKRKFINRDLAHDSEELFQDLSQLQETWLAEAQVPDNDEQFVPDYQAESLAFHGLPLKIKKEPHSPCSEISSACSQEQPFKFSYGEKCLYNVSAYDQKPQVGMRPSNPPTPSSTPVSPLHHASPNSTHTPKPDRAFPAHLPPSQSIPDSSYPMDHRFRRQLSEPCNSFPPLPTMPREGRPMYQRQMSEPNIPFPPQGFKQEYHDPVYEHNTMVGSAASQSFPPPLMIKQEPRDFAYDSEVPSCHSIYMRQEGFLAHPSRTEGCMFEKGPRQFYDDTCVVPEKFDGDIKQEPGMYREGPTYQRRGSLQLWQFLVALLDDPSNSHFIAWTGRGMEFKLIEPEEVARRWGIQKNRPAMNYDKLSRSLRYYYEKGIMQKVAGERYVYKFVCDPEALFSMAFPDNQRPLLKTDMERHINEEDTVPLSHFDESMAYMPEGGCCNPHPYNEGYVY
Chain of SPIB (Q01892 whole entry): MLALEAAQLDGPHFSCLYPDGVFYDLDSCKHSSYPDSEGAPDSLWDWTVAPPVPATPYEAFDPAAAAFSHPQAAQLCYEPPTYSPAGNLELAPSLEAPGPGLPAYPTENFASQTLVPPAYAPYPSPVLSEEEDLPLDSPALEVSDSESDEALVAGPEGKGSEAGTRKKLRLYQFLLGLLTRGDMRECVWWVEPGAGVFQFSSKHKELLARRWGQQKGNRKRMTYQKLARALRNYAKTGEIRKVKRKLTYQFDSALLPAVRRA

| Sequence | binding signal [1] | binding signal [2] | binding signal [3] | binding signal [4] | binding signal [5] | binding signal [6] | binding signal [7] | binding signal [8] | binding signal [9] | binding signal [10] | binding signal [11] | binding signal [12] | binding signal [13] | binding signal [14] | binding signal [15] | binding signal [16] | binding signal [17] | binding signal [18] |
| --- | --- | --- | --- | --- | --- | --- | --- | --- | --- | --- | --- | --- | --- | --- | --- | --- | --- | --- |
| CCGAGC | 1.17 fold enrichment (6-mer frequency, TF over GST control) | 1.25 fold enrichment (6-mer frequency, TF over GST control) | 1.2 fold enrichment (6-mer frequency, TF over GST control) | 1.11 fold enrichment (6-mer frequency, TF over GST control) | 1.15 fold enrichment (6-mer frequency, TF over GST control) | 1.12 fold enrichment (6-mer frequency, TF over GST control) | 1.12 fold enrichment (6-mer frequency, TF over GST control) | 1.19 fold enrichment (6-mer frequency, TF over GST control) | 1.18 fold enrichment (6-mer frequency, TF over GST control) | 1.14 fold enrichment (6-mer frequency, TF over GST control) | 1.13 fold enrichment (6-mer frequency, TF over GST control) | 1.26 fold enrichment (6-mer frequency, TF over GST control) | 1.09 fold enrichment (6-mer frequency, TF over GST control) | 1.09 fold enrichment (6-mer frequency, TF over GST control) | 1.35 fold enrichment (6-mer frequency, TF over GST control) | 1.23 fold enrichment (6-mer frequency, TF over GST control) | 1.01 fold enrichment (6-mer frequency, TF over GST control) | 1.02 fold enrichment (6-mer frequency, TF over GST control) |
| TTGAGG | 1.23 fold enrichment (6-mer frequency, TF over GST control) | 1.09 fold enrichment (6-mer frequency, TF over GST control) | 1.16 fold enrichment (6-mer frequency, TF over GST control) | 1.06 fold enrichment (6-mer frequency, TF over GST control) | 1.08 fold enrichment (6-mer frequency, TF over GST control) | 1.11 fold enrichment (6-mer frequency, TF over GST control) | 1.27 fold enrichment (6-mer frequency, TF over GST control) |  | 1.06 fold enrichment (6-mer frequency, TF over GST control) | 1.09 fold enrichment (6-mer frequency, TF over GST control) | 1.01 fold enrichment (6-mer frequency, TF over GST control) | 1.26 fold enrichment (6-mer frequency, TF over GST control) | 1.13 fold enrichment (6-mer frequency, TF over GST control) | 1.23 fold enrichment (6-mer frequency, TF over GST control) | 1.1 fold enrichment (6-mer frequency, TF over GST control) | 1.05 fold enrichment (6-mer frequency, TF over GST control) | 1.02 fold enrichment (6-mer frequency, TF over GST control) | 1.06 fold enrichment (6-mer frequency, TF over GST control) |
